Hit rate of the full screen: of about 5,500 compounds, about 2,000 (36%) were called active. Roughly 18% stayed inconclusive and do not appear here. No stated cut-off is given here; in the data, active means normalized growth mostly below about 0.91 (no sharp cut-off); inconclusive means no clear call, values can overlap the other calls; inactive means mostly above about 0.92. Some of the results follow.
Experiment: chemical genetic growth profiling, strain panel (AID 1159580);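 further: tested at 20 µM; growth read once vehicle control cultures reached saturation at 30 °C; 1 = growth at the plate median or of vehicle wells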
Conditions: growth OD

Measured: normalized growth

O=C(Nc1ccc(C(F)(F)F)cc1)Nc1ccccc1C(=O)O
inactive: S. cerevisiae deletion strains, locus YAL013W, strain DEP1, stronger effect = lower value 0.975 | S. cerevisiae deletion strains, locus YBR229C, strain ROT2, stronger effect = lower value 0.993 | S. cerevisiae deletion strains, locus YCL061C, strain MRC1, stronger effect = lower value 0.967 | S. cerevisiae deletion strains, locus YDL101C, strain DUN1, stronger effect = lower value 0.994 | S. cerevisiae deletion strains, locus YDL134C, strain PPH21, stronger effect = lower value 0.989 | S. cerevisiae deletion strains, locus YDR150W, strain NUM1, stronger effect = lower value 0.972 | S. cerevisiae deletion strains, locus YEL061C, strain CIN8, stronger effect = lower value 1.01 | S. cerevisiae deletion strains, locus YGR078C, strain PAC10, stronger effect = lower value 0.984 | S. cerevisiae deletion strains, locus YGR229C, strain SMI1, stronger effect = lower value 0.975 | S. cerevisiae deletion strains, locus YHR030C, strain SLT2, stronger effect = lower value 0.99 | S. cerevisiae deletion strains, locus YHR087W, strain rtc3, stronger effect = lower value 0.994 | S. cerevisiae deletion strains, locus YJR043C, strain POL32, stronger effect = lower value 0.981 | S. cerevisiae deletion strains, locus YJR075W, strain HOC1, stronger effect = lower value 0.979 | S. cerevisiae deletion strains, locus YKL190W, strain CNB1, stronger effect = lower value 0.989 | S. cerevisiae deletion strains, locus YLR039C, strain RIC1, stronger effect = lower value 1.01 | S. cerevisiae deletion strains, locus YLR058C, strain SHM2 (second series), stronger effect = lower value 0.979 | S. cerevisiae deletion strains, locus YLR085C, strain ARP6, stronger effect = lower value 1 | S. cerevisiae deletion strains, locus YLR262C, strain YPT6, stronger effect = lower value 0.935 | S. cerevisiae deletion strains, locus YML094W, strain GIM5, stronger effect = lower value 1 | S. cerevisiae deletion strains, locus YMR219W, strain ESC1, stronger effect = lower value 0.971 | S. cerevisiae deletion strains, locus YMR263W, strain SAP30, stronger effect = lower value 0.991 | S. cerevisiae deletion strains, locus YNL153C, strain GIM3, stronger effect = lower value 0.977 | S. cerevisiae deletion strains, locus YNL298W, strain CLA4 (second series), stronger effect = lower value 0.96 | S. cerevisiae deletion strains, locus YNL322C, strain KRE1, stronger effect = lower value 0.971 | S. cerevisiae deletion strains, locus YNR030W, strain Alg12, stronger effect = lower value 1 | S. cerevisiae deletion strains, locus YOL006C, strain TOP1, stronger effect = lower value 0.939 | S. cerevisiae deletion strains, locus YPL055C, strain LGE1, stronger effect = lower value 0.996 | S. cerevisiae deletion strains, locus YPL241C, strain CIN2, stronger effect = lower value 0.977 | S. cerevisiae deletion strains, locus YPR135W, strain CTF4, stronger effect = lower value 0.949 | S. cerevisiae strains, strain wild type, stronger effect = lower value 0.968

— PubChem BioAssay AID1159580 (chemical genetic matrix, 2015)
